From paper PMC12136788
Over roughly 24,000 sequences, “enrichment r” has its median near 0.99; the highest 2% begin near 3.7. The entries come from a sample that favours the highest values as a whole.

B1: 140276459_140277056_1559_CDS_ENSMUSG00000040945_ENSMUST00000038893|mouse|control|control (ssRNA)
RNA: GGGAGUUCUACAGUCCGACGAUCGUCUCGCGCUAUCACCAAGGAGUGUGAAUAGCCCAUGGCCACCUGUUCGGAGAAGAUGCCAUCCAGAGUCUUCACCUCCUGGGCCGCAGUAGAAGACUUGGGCUUGUGGUCCCCAUACCCCAACAGAGGAUUGAGCAUCA
B2: chr18:77696836:77696837:-_ENSMUSG00000025427_ENSMUST00000026494|mus_mus|FALSE|FALSE (ssRNA)
RNA: GGGAGUUCUACAGUCCGACGAUCUCCUCGGGAUAGAGGGAUGAGAGGGCUUAGGAAUGUAGGGAGGGGAGGGAAGACAGAGAGCAGACUUGAGGUGGGGAAAGAGGCCUGGGGGAGGGGGCACGAGUGACAAGUGAAAGGAUUCAACAGAGGAUUGAGCAUCA
B3: chr11:71671816:71671817:+_ENSG00000137522_ENST00000530137|hu_hu|FALSE|FALSE (ssRNA)
RNA: GGGAGUUCUACAGUCCGACGAUCGCGAUGAGGAUGAGGACCAUUUCAGCAUGCAUAGCUUCAUGGCCACGGUGCUUGGCAUGCAUGCGUGCGUGCUCGACCCUCAUCCAGCUCCCGUUCCCCAGCAGCACCACCUCCAACCUCCAACAGAGGAUUGAGCAUCA
B4: chr18:46858332:46858333:-_ENSG00000141627_ENST00000269445|hu_hu|FALSE|FALSE (ssRNA)
RNA: GGGAGUUCUACAGUCCGACGAUCCGACUGCUGAGGGAAAACAUGGGCCCCUGGAGGAGGUGGCUUUUCUUGUCUGAUAAAGUUAUAUAAUAAGGUCUUCACAAGUUUGCUGGUGUAUGGAAGACAUGGACCUCGCAUCAAAUACAACAGAGGAUUGAGCAUCA
B5: chr8:108054885:108054886:-_ENSMUSG00000013160_ENSMUST00000013304|mus_mus|FALSE|FALSE (ssRNA)
RNA: GGGAGUUCUACAGUCCGACGAUCUGAACGCUGGUGCAGUGUGCCUGUGAUUAGCAGGAUCACGUUGUCAAUCAUGUAGCUAUAAGUUAUGAAGUCCAGGAAGCUGGCGAGCGGCUCAUAAGCAUGGUUUCUCAUGUGGCGGAACAACAGAGGAUUGAGCAUCA
B6: chr1:35656432:35656433:-_ENSG00000116560_ENST00000357214|perfect_dup|motif|central (ssRNA)
RNA: GGGAGUUCUACAGUCCGACGAUCAGAUCUUCCGCGAUCAUCCACAAUUACAACAGCCCUUUCAAUAGGACCAAACUGGCGGAAGGCCUCUUCCAAAAGUUCGUUGGAAACAUAAGGAGAGAGAUUUCGAACAGACAGGGCUGCCAACAGAGGAUUGAGCAUCA
B7: 17381947_17386413_246_CDS_ENSMUSG00000041720_ENSMUST00000036161|mouse|control|control (ssRNA)
RNA: GGGAGUUCUACAGUCCGACGAUCGCAGAAGCUGAAGCUCUCUGCAACUGGGAGGUUACCUCUGCCUUUCCGAGCUGUGCUUUCUUCUACCCAAUACACUUUUGGAAGACCCCUGAGAAGUCGAAGAAGAUAAGGAACAACACACAACAGAGGAUUGAGCAUCA
B8: 235582851_235590549_671_CDS_ENSG00000116957_ENST00000366601|human|control|control (ssRNA)
RNA: GGGAGUUCUACAGUCCGACGAUCAUUAAGGACUUCCAGGUGUCUGAGCUGAUCAGCAAUGUGUAUCACUUCAUCCCAUGAUGACAACAGGUUUUUUGACAAAUCUACCUUUCUGAUAUUAGGACAUGCUUCAGCAACUCCUCCCAACAGAGGAUUGAGCAUCA
B9: chr16:94690093:94690094:+_ENSMUSG00000040785_ENSMUST00000117648|mus_hu|mus_mus_mus_hu_True|48_48 (ssRNA)
RNA: GGGAGUUCUACAGUCCGACGAUCGGGCUGGGAUGACGGACACACAGCCUCGAUUCCAGGGGGAAAAAGUCUUAGUCGAUACUAAUUUAAAAAGUAUAAUGAUUUUUGAAAAUCAGAUUACAUCUAUAAAAGAUGAAAAGCAAACAACAGAGGAUUGAGCAUCA
B10: chr16:94690093:94690094:+_ENSMUSG00000040785_ENSMUST00000117648|mus_hu|mus_mus_mus_hu_True|18_38 (ssRNA)
RNA: GGGAGUUCUACAGUCCGACGAUCGGGCUGGGAUGACGGACACACAGCCUCGAUUCCAGGGGGAAAAAGUCUUAGUCGAUACUAAUUAAAAAGUGUUUUUAUAAUUGGAAAAUCAGAUGUAGAUUAAAAAAGAUGAAAAGCAAACAACAGAGGAUUGAGCAUCA
B11: chr16:94690093:94690094:+_ENSMUSG00000040785_ENSMUST00000117648|mus_hu|mus_mus_mus_hu_True|18_78 (ssRNA)
RNA: GGGAGUUCUACAGUCCGACGAUCGGGCUGGGAUGACGGACACACAGCCUCGAUUCCGGUAAAAAAAAGUCUUAGUCGAUACUAAUUAAAAAGUGUUAAUGAUUUUUGAAAAUCAGAUGUAGAUUAAAAAAGAUGAAAAGCAAACAACAGAGGAUUGAGCAUCA
B12: chr16:94690093:94690094:+_ENSMUSG00000040785_ENSMUST00000117648|mus_hu|mus_mus_mus_hu_True|18_98 (ssRNA)
RNA: GGGAGUUCUACAGUCCGACGAUCGGGCUGGGAUGACAGCAGACAGCCCUCGAUUCCAGGGGGAAAAAGUCUUAGUCGAUACUAAUUAAAAAGUGUUAAUGAUUUUUGAAAAUCAGAUGUAGAUUAAAAAAGAUGAAAAGCAAACAACAGAGGAUUGAGCAUCA
B13: chr16:94690093:94690094:+_ENSMUSG00000040785_ENSMUST00000117648|mus_hu|mus_mus_mus_hu_True|1_68 (ssRNA)
RNA: GGGAGUUCUACAGUCCGACGAUCGGGCUGGGAUGACGGACACACAGCCUCGAUUCCAGGGGGAAAAAAAAAUAGCCGAUACUAAUUAAAAAGUGUUAAUGAUUUUUGAAAAUCAGAUUACAUCUAUAAAAGAUGAAAGCACUUCAACAGAGGAUUGAGCAUCA
B14: chr5:74677807:74677808:-_ENSG00000113163_ENST00000380494|hu_mus|motif|central (ssRNA)
RNA: GGGAGUUCUACAGUCCGACGAUCACGGACACAUCGAUUGUUCAGAGGAGCACUAUCAUGAUCCACAGAAAAAUUACAAACGGUCCAAGUUUCAGGAUCAUUUUCAGUCAAGGCUGGGAUCUUUCGAAUAGCAGAAAGAUACAGCAACAGAGGAUUGAGCAUCA
B15: chr17:6086338:6086339:+_ENSMUSG00000034345_ENSMUST00000039487|mus_mus|motif|central (ssRNA)
RNA: GGGAGUUCUACAGUCCGACGAUCUGACUGAAAUAUAAAAUCCAGUAGUGCUCCAAUACAGCUAGAGUGUCCAUAAAAAUCGGUCUUCUACUUAAUUCUUAGUAUCAGGUGUGUAAGUAACAAUCCACUGGAAAGUUUACAUUACAACAGAGGAUUGAGCAUCA
B16: chr16:94690093:94690094:+_ENSMUSG00000040785_ENSMUST00000117648|mus_hu|mus_mus_mus_hu_True|8_98 (ssRNA)
RNA: GGGAGUUCUACAGUCCGACGAUCGGGCUGGGAUGACAGCAGACAGCCCUCGAUUCCAGGGGGAAAAAGUCUUAGUCGAUACUAAUUAAAAAGUGUUAAUGAUUUUUGAAAAUCAGAUUACAUCUAUUUGAAUCAUAAAGCAAACAACAGAGGAUUGAGCAUCA
B17: chr16:94690093:94690094:+_ENSMUSG00000040785_ENSMUST00000117648|mus_hu|mus_mus_mus_hu_True|68_78 (ssRNA)
RNA: GGGAGUUCUACAGUCCGACGAUCGGGCUGGGAUGACGGACACACAGCCUCGAUUCCGGUAAAAAAAAAAAAUAGCCGAUACUAAUUAAAAAGUGUUAAUGAUUUUUGAAAAUCAGAUUACAUCUAUAAAAGAUGAAAAGCAAACAACAGAGGAUUGAGCAUCA
B18: chr16:94664806:94664807:+_ENSMUSG00000040785_ENSMUST00000117648|mus_hu|motif|central (ssRNA)
RNA: GGGAGUUCUACAGUCCGACGAUCAUGAUGACCCUCAAAAUAGGCAGCAGCAUUUUUAUCUGCUCUGUCAUUGGCGGCAAAAGACGGCACCACUGGUACUGAUCUUGGUAGCUGAUAUUCAGGAGAAAGGCUGGCCAAGGGUGUCAACAGAGGAUUGAGCAUCA
B19: chr7:7679991:7679992:-_ENSG00000106399_ENST00000396682|hu_hu|hu_hu_hu_mus_False|1_8 (ssRNA)
RNA: GGGAGUUCUACAGUCCGACGAUCUGGGAUGAAUCUUUUCCAGCUUCCCCACGAAGCACACGGGCCGGUCGAUAUACUGUGGUAACAUGCUGGCGUUGACGCGCGCUUUGGGGAGCUGCAUUAUGUCCACCAUGAUUAUGGUCCCAACAGAGGAUUGAGCAUCA
B20: chr13:100200574:100200575:-_ENSMUSG00000052727_ENSMUST00000064762|mus_hu|motif|central (ssRNA)
RNA: GGGAGUUCUACAGUCCGACGAUCAUAAUCUUCUUCAUCUGGGGACCUGGUUGUUUCCUCAGGCUUUUGAUAGGCAUAGCGGAAGUCACCAGGUGUCUUCCCUCCACUGUCCUUCUCCAGGCCAGGUGUGGACAAAUCUCUAUUCAACAGAGGAUUGAGCAUCA
B21: chr2:48026839:48026840:+_ENSG00000116062_ENST00000540021|hu_hu|hu_hu_hu_mus_False|58_68 (ssRNA)
RNA: GGGAGUUCUACAGUCCGACGAUCAUAGUGAGCCACUAGCGUCCUAAAUCUGGAACAGUGGCGGUCAUCUGAAAACUGACCUAUGAAAAACUUGCCCAGUGAAGUGUCCACAAAGCAAACACCAUACACACGAGUGUGACCAGACAACAGAGGAUUGAGCAUCA
B22: chrX:98862621:98862622:+_ENSMUSG00000034160_ENSMUST00000044475|mus_hu|mus_mus_mus_hu_False|48_68 (ssRNA)
RNA: GGGAGUUCUACAGUCCGACGAUCCUGCAUCUCCUUUAGAGUGUUUCCCAUAUUAGAGUAGGCAUCAGCAAAUGUAGGACUGAUUCGUAUGGCUUCUUUAUAAUGCAUCAGAGCUUCCUGCAGUUUUCCCUGCUGCUGCAGUACCAACAGAGGAUUGAGCAUCA

molecular target: T1, UNK ZnF1-3 (human, UniProt Q9C0B0 31-174); test: nsRBNS (natural sequence RNA bind-n-seq); RBNS binding buffer (assumed for nsRBNS): 25 mM Tris pH 7.5, 150 mM KCl, 3 mM MgCl2, 0.01% Triton X-100, 500 ug/ml BSA, 20 U/ml SUPERase-In, 4 C; UNK is unkempt and MSI1 is Musashi-1; names of the RNAs are library labels; protein concentration not given here; high values mean tight binding
T1 sequence: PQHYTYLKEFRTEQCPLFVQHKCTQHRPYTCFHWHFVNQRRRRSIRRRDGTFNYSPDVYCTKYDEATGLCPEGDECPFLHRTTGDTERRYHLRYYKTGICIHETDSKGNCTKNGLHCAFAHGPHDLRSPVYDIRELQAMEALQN

Binder	binding signal [enrichment R]
B1	0.829
B2	2.5
B3	0.585
B4	2.32
B5	0.896
B6	1.13
B7	0.848
B8	0.938
B9	0.836
B10	3.69
B11	3.5
B12	4.09
B13	1.12
B14	1.36
B15	0.812
B16	0.999
B17	5.49
B18	1.61
B19	0.387
B20	0.378
B21	1.18
B22	1.06
